Holding throughout (settings): modulator concentration 10 µM
The subject of test [1] is RAW-Dual (murine macrophage reporter line). The test is described as follows: NF-kB reporter (SEAP) activity fold change vs agonist alone; higher = enhanced NF-kB activity. In short, it runs like this:
(§1)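 Compound reached 10 μM final in each well by pin transfer, onto RAW-Dual murine macrophage reporter cells seeded at 50 000 per well in 384-well plates. After 1 hour at 37 °C, the cells were stimulated overnight with a PRR agonist. SEAP in the supernatant was read with QUANTI-Blue at 620 nm absorbance for NF-κB, and Lucia luciferase was read with QUANTI-Luc luminescence for IRF. Each signal was turned into fold change against the mean agonist-only control on the same plate, and two replicate plates were averaged with propagated errors.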

Test [2] shares this test system. The test is described as follows: IRF reporter (Lucia luciferase) activity fold change vs agonist alone; higher = enhanced IRF activity. The gist of the method: as §1
Test [3] has the same test system. The test is described as follows: viability score (confluency relative to resting cells, overnight) (fraction); higher = more viable, active = viable (0.7 or more). The gist of the method: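 A compound met the cutoff when both of two confluency masks exceeded 70% of resting cells. Those masks were made with IncuCyte software from IncuCyte images of RAW-Dual macrophages treated overnight at 10 μM final. This is the basis of the viability score, which is confluency relative to resting cells.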

Setting [4] is: agonist: CpG ODN 1826 0.5 ug/mL.

Each structure is given as a SMILES string. ± gives the standard deviation.

The text below walks through data of the supplement of paper PMC10646978.

For the compound `Cc1cc(=O)n(-c2ccccc2)n1C`, the NF-kB reporter worked out at 0.98 ± 0.18 in test [1] (setting [4]), 1.02 ± 0.08 in test [1] (agonist: LPS 0.1 ug/mL) and 0.99 ± 0.095 in test [1] (agonist: MPLA […]). The IRF reporter in test [2] (agonist: 3'3'-cGAMP 10 ug/mL) came out at 1.02 ± 0.033; in test [2] (agonist: LPS 0.1 ug/mL), 1.27 ± 0.18; in test [2] (agonist: MPLA […]), 1.22 ± 0.14. Also, the viability score in test [3] was 0.995 (active).

On to `O=S(=O)(Nc1ccc(-c2nc3cccnc3s2)cc1)c1cccs1`, for which the NF-kB reporter in test [1] (setting [4]) turned out to be 0.902 ± 0.23; in test [1] (agonist: LPS 0.1 ug/mL), 0.748 ± 0.23; in test [1] (agonist: MPLA […]), 0.566 ± 0.07. For the same compound, the IRF reporter in test [2] (agonist: 3'3'-cGAMP 10 ug/mL) was 0.783 ± 0.027; in test [2] (agonist: LPS 0.1 ug/mL), 0.973 ± 0.37; in test [2] (agonist: MPLA […]) it was 0.892 ± 0.12. In test [3], the viability score is 0.672 (inactive).

As for `CN(C)CCNC(=O)C(=O)NC(c1ccccc1)c1ccccc1`, the NF-kB reporter in test [1] (setting [4]) was 1.03 ± 0.11; in test [1] (agonist: LPS 0.1 ug/mL) it was 1.01 ± 0.089; in test [1] (agonist: MPLA […]), 0.95 ± 0.027. In addition, the IRF reporter in test [2] (agonist: 3'3'-cGAMP 10 ug/mL) was 0.998 ± 0.042; in test [2] (agonist: LPS 0.1 ug/mL) it was 1.03 ± 0.091; in test [2] (agonist: MPLA […]), 0.962 ± 0.12. Also, the viability score in test [3] was 0.996 (active).

For the compound `O=C(Cn1ccnc1[N+](=O)[O-])NCCO` [Prestw-649], the NF-kB reporter in test [1] (setting [4]) came out at 1.09 ± 0.081; in test [1] (agonist: LPS 0.1 ug/mL), 1.01 ± 0.12; in test [1] (agonist: MPLA […]), 1.05 ± 0.03. Besides, the IRF reporter is 1.09 ± 0.16 in test [2] (agonist: 3'3'-cGAMP 10 ug/mL), 0.982 ± 0.11 in test [2] (agonist: LPS 0.1 ug/mL) and 0.994 ± 0.15 in test [2] (agonist: MPLA […]). Further, the viability score in test [3] is 1 (active).

Turning to `COc1ccccc1OCC(O)CN1CCN(CC(=O)Nc2c(C)cccc2C)CC1.Cl.Cl` (stereo not drawn), the NF-kB reporter in test [1] (setting [4]) was determined as 0.724 ± 0.11; in test [1] (agonist: LPS 0.1 ug/mL), 0.982 ± 0.19; in test [1] (agonist: MPLA […]), 0.991 ± 0.064. The IRF reporter worked out at 0.908 ± 0.064 in test [2] (agonist: 3'3'-cGAMP 10 ug/mL), 1.05 ± 0.23 in test [2] (agonist: LPS 0.1 ug/mL) and 0.931 ± 0.16 in test [2] (agonist: MPLA […]). The viability score in test [3] was 0.991 (active).

As for `CN1CCN(CC(O)Cn2c3ccccc3c3ccccc32)CC1.O=C(O)C(=O)O` (stereo not drawn), the NF-kB reporter in test [1] (setting [4]) came to 0.964 ± 0.074; in test [1] (agonist: LPS 0.1 ug/mL), 0.946 ± 0.1; in test [1] (agonist: MPLA […]), 0.983 ± 0.093. In addition, the IRF reporter was determined as 0.609 ± 0.02 in test [2] (agonist: 3'3'-cGAMP 10 ug/mL), 1.39 ± 0.19 in test [2] (agonist: LPS 0.1 ug/mL) and 1.45 ± 0.23 in test [2] (agonist: MPLA […]). Moreover, in test [3], the viability score was 1.01 (active).

In the case of `COc1ccc(CN(CCN(C)C)c2ccccn2)cc1` [Prestw-289], the NF-kB reporter in test [1] (setting [4]) was 0.902 ± 0.068; in test [1] (agonist: LPS 0.1 ug/mL) it was 1.08 ± 0.11; in test [1] (agonist: MPLA […]), 1.01 ± 0.026. The IRF reporter in test [2] (agonist: 3'3'-cGAMP 10 ug/mL) worked out at 0.976 ± 0.11; in test [2] (agonist: LPS 0.1 ug/mL) it was 0.912 ± 0.1; in test [2] (agonist: MPLA […]) it was 0.848 ± 0.066. Further, the viability score in test [3] was 0.993 (active).

For the compound `CCc1cc(=O)oc2cc(OCC(=O)OC(C)C)ccc12`, the NF-kB reporter in test [1] (setting [4]) came to 0.827 ± 0.064; in test [1] (agonist: LPS 0.1 ug/mL), 0.857 ± 0.042; in test [1] (agonist: MPLA […]), 1.11 ± 0.096. Moreover, the figures for the IRF reporter in test [2] (agonist: 3'3'-cGAMP 10 ug/mL), in test [2] (agonist: LPS 0.1 ug/mL) and in test [2] (agonist: MPLA […]) were 1.04 ± 0.048, 1.44 ± 0.096 and 1.73 ± 0.24, respectively. Further, in test [3], the viability score is 1 (active).

As to `Cn1ncc(Cl)c1-c1cc(C(=O)N[C@H](CN)Cc2cccc(F)c2)sc1Cl`, the values for the NF-kB reporter in test [1] (setting [4]), in test [1] (agonist: LPS 0.1 ug/mL) and in test [1] (agonist: MPLA […]) were 0.833 ± 0.2, 1.54 ± 0.11 and 1.64 ± 0.17, respectively. Further, the IRF reporter in test [2] (agonist: 3'3'-cGAMP 10 ug/mL) was found to be 0.69 ± 0.026; in test [2] (agonist: LPS 0.1 ug/mL), 1.55 ± 0.21; in test [2] (agonist: MPLA […]), 1.79 ± 0.33. The viability score in test [3] was 0.647 (inactive).

Regarding `CC[C@@]1(O)C(=O)OCc2c1cc1n(c2=O)Cc2cc3c(CN(C)C)c(O)ccc3nc2-1.Cl`, the NF-kB reporter is 2.27 ± 0.11 in test [1] (setting [4]), 1.41 ± 0.12 in test [1] (agonist: LPS 0.1 ug/mL) and 2.16 ± 0.11 in test [1] (agonist: MPLA […]). Further, the figures for the IRF reporter in test [2] (agonist: 3'3'-cGAMP 10 ug/mL), in test [2] (agonist: LPS 0.1 ug/mL) and in test [2] (agonist: MPLA […]) were 2.12 ± 0.15, 2.89 ± 0.17 and 3.26 ± 0.26, respectively. Besides, in test [3], the viability score is 0.725 (active).

`Cc1cc(-c2ccccc2)nnc1NCCN1CCOCC1.Cl.Cl`: the NF-kB reporter turned out to be 1.19 ± 0.28 in test [1] (setting [4]), 1.04 ± 0.1 in test [1] (agonist: LPS 0.1 ug/mL) and 1 ± 0.073 in test [1] (agonist: MPLA […]). For the same compound, the figures for the IRF reporter in test [2] (agonist: 3'3'-cGAMP 10 ug/mL), in test [2] (agonist: LPS 0.1 ug/mL) and in test [2] (agonist: MPLA […]) were 0.966 ± 0.049, 1.28 ± 0.14 and 1.27 ± 0.12, respectively. In test [3], the viability score was 0.989 (active).

`COc1ccc(NC(=O)c2cn(-c3cc(N4CCSCC4)ncn3)cn2)cc1`: the NF-kB reporter in test [1] (setting [4]) was found to be 1.04 ± 0.058; in test [1] (agonist: LPS 0.1 ug/mL), 1.13 ± 0.091; in test [1] (agonist: MPLA […]), 0.939 ± 0.041. Further, the IRF reporter in test [2] (agonist: 3'3'-cGAMP 10 ug/mL) amounted to 1.03 ± 0.069; in test [2] (agonist: LPS 0.1 ug/mL), 1.13 ± 0.23; in test [2] (agonist: MPLA […]) it was 1.07 ± 0.33. The viability score in test [3] was 0.997 (active).

With `O=C(c1cc(C(F)(F)F)cc(C(F)(F)F)c1)N1CCOCC1CO` (stereo not drawn), the NF-kB reporter worked out at 0.94 ± 0.053 in test [1] (setting [4]), 1.03 ± 0.12 in test [1] (agonist: LPS 0.1 ug/mL) and 0.869 ± 0.099 in test [1] (agonist: MPLA […]). For the same compound, the IRF reporter in test [2] (agonist: 3'3'-cGAMP 10 ug/mL) stood at 0.969 ± 0.072; in test [2] (agonist: LPS 0.1 ug/mL), 1.04 ± 0.092; in test [2] (agonist: MPLA […]), 0.989 ± 0.38. For the same compound, the viability score in test [3] was 0.999 (active).

Take `CC1=NN(c2ccc(Cl)cc2)C(=O)C1=Cc1c(C)nn(-c2ccc(C)cc2C)c1O`: the NF-kB reporter was determined as 1.01 ± 0.13 in test [1] (setting [4]), 0.866 ± 0.097 in test [1] (agonist: LPS 0.1 ug/mL) and 0.944 ± 0.051 in test [1] (agonist: MPLA […]). Also, the IRF reporter in test [2] (agonist: 3'3'-cGAMP 10 ug/mL) worked out at 0.891 ± 0.031; in test [2] (agonist: LPS 0.1 ug/mL), 1.06 ± 0.085; in test [2] (agonist: MPLA […]), 1.15 ± 0.17. Besides, in test [3], the viability score was 0.998 (active).
